According to PubChem BioAssay (Tox21):
Results filed as inconclusive are left out. Entries that show only a call come without a potency. The source made the active and inactive calls. Unless noted, calls come from the whole dose curve; as a rule, active = well fitted activation curve with a large enough effect in the repeat runs; inconclusive = weak or mixed curves, or effect the other way; inactive = no such curve, though single readings can be large or run the other way. Positions of bridges follow the written chain, without caps; N, C: chain ends. Non-standard residues stand in square brackets, D forms with d. Residues, ends and D or L forms follow the SMILES beside them. *: point of attachment. X2 = CC[C@H](C)CCCCC(=O)*; Orn = NCCC[C@H](N)C(=O)O; Dab = NCC[C@H](N)C(=O)O; Mpa = O=C(O)CCS

Target: Estrogen receptor (Homo sapiens) (UniProt P03372)
Experiment: qHTS assay to identify small molecule agonists of the estrogen receptor alpha (ER-alpha) signaling pathway using the BG1 cell line (AID 743079); note: nearly all actives have a fitted effect of over 20% in size
Conditions: BG1Luc4E2 cells, ERE-luciferase agonist, 22 h; activation: at 70.3 µM (top of the series)
Potency is the fitted concentration of half-maximal effect.

Sequence of Estrogen receptor (Homo sapiens) (P03372 whole entry, looked up): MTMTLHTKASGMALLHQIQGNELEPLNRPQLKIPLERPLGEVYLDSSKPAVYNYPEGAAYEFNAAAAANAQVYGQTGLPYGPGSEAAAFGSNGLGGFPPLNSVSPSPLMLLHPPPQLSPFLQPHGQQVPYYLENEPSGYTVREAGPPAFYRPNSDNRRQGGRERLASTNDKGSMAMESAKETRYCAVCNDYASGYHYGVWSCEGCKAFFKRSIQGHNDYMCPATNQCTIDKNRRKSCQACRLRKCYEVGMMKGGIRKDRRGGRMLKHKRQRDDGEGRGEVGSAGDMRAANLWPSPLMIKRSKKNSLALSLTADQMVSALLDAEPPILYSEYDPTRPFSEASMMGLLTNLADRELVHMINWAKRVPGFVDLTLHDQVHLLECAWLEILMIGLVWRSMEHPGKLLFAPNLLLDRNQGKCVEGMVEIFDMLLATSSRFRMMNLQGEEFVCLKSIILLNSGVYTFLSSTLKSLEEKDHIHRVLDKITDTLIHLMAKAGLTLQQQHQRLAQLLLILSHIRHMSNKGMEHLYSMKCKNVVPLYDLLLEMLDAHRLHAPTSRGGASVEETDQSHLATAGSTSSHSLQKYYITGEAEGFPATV

| Structure (SMILES) | Potency |
| --- | --- |
| O=C(O)c1cccc(/C=C2/C[C@@H]3[C@@H](/C=C/[C@@H](O)C4CCCCC4)[C@H](O)C[C@@H]3O2)c1 | inactive |
| CC1(C)S[C@@H]2[C@H](NC(=O)[C@H](N)c3ccccc3)C(=O)N2[C@H]1C(=O)OCOC(=O)[C@@H]1N2C(=O)C[C@H]2S(=O)(=O)C1(C)C | inactive |
| NCCC(=O)[N-][C@@H](Cc1cnc[nH]1)C(=O)O.[Zn] | inactive |
| CNc1cc(OC)c(C(=O)N[C@H]2CCN(Cc3ccccc3)[C@H]2C)cc1Cl | inactive |
| C#CCOc1ccc2c(C)cc(=O)oc2c1 | inactive |
| OC[C@H]1O[C@@H](n2cnc3c2NC=NC[C@H]3O)C[C@@H]1O | inactive |
| CCCC(=O)Nc1c(I)cc(I)c(CC(CC)C(=O)O)c1I (centres undefined) | inactive |
| O=P(O)(O)OC(CO)CO | inactive |
| CCCCCCCCCCCCCCCC(=O)O[C@@H]1[C@@H](O)[C@@H](O)[C@@H]([C@H](NC(=O)[C@@H]2C[C@@H](CCC)CN2C)[C@H](C)Cl)O[C@@H]1SC | inactive |
| CC(=O)O[C@H]1C[C@@]2(C)[C@@H](C[C@@H](O)[C@H]3[C@@]4(C)CC[C@@H](O)[C@@H](C)[C@@H]4CC[C@@]32C)/C1=C(\CCC=C(C)C)C(=O)O | inactive |
| C[C@H](CSC(=O)c1ccccc1)C(=O)N1C[C@@H](Sc2ccccc2)C[C@H]1C(=O)O | inactive |
| O=S(O)CNc1ccc(S(=O)(=O)c2ccc(NCS(=O)O)cc2)cc1 | inactive |
| CC(=O)O[C@H]1C[C@@H]2CC[C@@H]3[C@H](CC[C@@]4(C)[C@H]3C[C@H](N3CC[N+](C)(C)CC3)[C@@H]4OC(C)=O)[C@@]2(C)C[C@@H]1N1CC[N+](C)(C)CC1 | inactive |
| O=C1O[C@H]2[C@H](O)[C@@H]1OC(O)[C@H]2O (some centres undefined) | 13.3 µM (active) |
| CC[C@H]1OC(=O)[C@H](C)[C@@H](O[C@H]2C[C@@](C)(OC)[C@@H](O)[C@H](C)O2)[C@H](C)[C@@H](O[C@@H]2O[C@H](C)C[C@H](N(C)C)[C@H]2O)[C@](C)(O)C[C@@H](C)[C@@H]2N[C@@H](COCCOC)O[C@@H]([C@H]2C)[C@]1(C)O | inactive |
| Cn1c(=O)c2c(ncn2CCOC(=O)C(C)(C)Oc2ccc(Cl)cc2)n(C)c1=O | inactive |
| O=C(O)c1ccc(OCCn2ccnc2)cc1 | inactive |
| CO[C@@H]1[C@@H](O[C@@H]2O[C@H](C)[C@@H](O[C@H]3C[C@@](C)(O)[C@@H](OC(=O)CC(C)C)[C@H](C)O3)[C@H](N(C)C)[C@H]2O)[C@@H](CC=O)C[C@@H](C)[C@@H](O)/C=C/C=C/C[C@@H](C)OC(=O)C[C@H]1O | 13.3 µM (active) |
| CCN(CC)CCOc1ccc2nc(N(C)C)sc2c1 | 26.6 µM (active) |
| COCC1=C(C(=O)OC(C)OC(=O)OC(C)C)N2C(=O)[C@@H](NC(=O)/C(=N\OC)c3csc(N)n3)[C@H]2SC1 (some centres undefined) | inactive |
| CC1=C(/C=C/C(C)=C/C=C/C(C)=C/C=C/C=C(C)/C=C/C=C(C)/C=C/C2=C(C)C(=O)CCC2(C)C)C(C)(C)CCC1=O | 5.31 µM (active) |
| CC[C@H](C)CCCCC(=O)N[C@@H](CCN)C(=O)N[C@H](C(=O)N[C@@H](CCN)C(=O)N[C@H]1CCNC(=O)[C@H]([C@@H](C)O)NC(=O)[C@H](CCN)NC(=O)[C@H](CCN)NC(=O)[C@H](CC(C)C)NC(=O)[C@@H](CC(C)C)NC(=O)[C@H](CCN)NC1=O)[C@@H](C)O (X2-[Dab]T[Dab][Dab][Dab][dL]L[Dab][Dab]T; lactam 4-C) | inactive |
| O=C(NCCNCC(O)COc1ccc(O)cc1)N1CCOCC1 (centres undefined) | inactive |
| CCOc1ccc(C[C@H]2NC(=O)CCSSC[C@@H](C(=O)N3CCC[C@H]3C(=O)N[C@@H](CCCN)C(=O)NCC(N)=O)NC(=O)[C@H](CC(N)=O)NC(=O)[C@H]([C@@H](C)O)NC(=O)[C@H]([C@@H](C)CC)NC2=O)cc1 ([Mpa][dY](Et)ITNCP[Orn]G-NH2; disulfide 1-6) | inactive |
| CC(C)CN(C[C@@H](O)[C@H](Cc1ccccc1)NC(=O)O[C@H]1CO[C@H]2OCC[C@H]21)S(=O)(=O)c1ccc(N)cc1 | inactive |
| CCC(=O)NS(=O)(=O)c1ccc(-c2c(-c3ccccc3)noc2C)cc1 | inactive |
| CN(C(=O)CO)c1c(I)c(C(=O)NCC(O)CO)c(I)c(C(=O)NCC(O)CO)c1I (centres undefined) | inactive |
| CC(C(=O)O)c1ccc(N2Cc3ccccc3C2=O)cc1 (centres undefined) | 0.119 µM (active) |

System: not listed separately
Experiment: qHTS assay to identify small molecule antagonists of the estrogen receptor alpha (ER-alpha) signaling pathway using the BG1 cell line (AID 743080; calls by dose curve;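 note: BG1 cells stimulated with 17beta-estradiol alongside compound; nearly all actives have a fitted effect of over 25% in size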)
Conditions: BG1Luc4E2 ERE-luciferase antagonist mode, luminescence; series mostly up to 70.3 µM
Outline: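 BG1Luc4E2, endogenous ER-alpha, 4xERE-luc; 5 d charcoal-stripped FBS, phenol red free; 24 h plating; cpd + 17beta-estradiol 21.5 h, 37 C/5% CO2; CellTiter-Fluor viability 30 min, then ONE-Glo luciferase 30 min RT.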

| Structure (SMILES) | Potency |
| --- | --- |
| O=C(O)c1cccc(/C=C2/C[C@@H]3[C@@H](/C=C/[C@@H](O)C4CCCCC4)[C@H](O)C[C@@H]3O2)c1 | inactive |
| CC1(C)S[C@@H]2[C@H](NC(=O)[C@H](N)c3ccccc3)C(=O)N2[C@H]1C(=O)OCOC(=O)[C@@H]1N2C(=O)C[C@H]2S(=O)(=O)C1(C)C | inactive |
| NCCC(=O)[N-][C@@H](Cc1cnc[nH]1)C(=O)O.[Zn] | inactive |
| CNc1cc(OC)c(C(=O)N[C@H]2CCN(Cc3ccccc3)[C@H]2C)cc1Cl | inactive |
| OC[C@H]1O[C@@H](n2cnc3c2NC=NC[C@H]3O)C[C@@H]1O | inactive |
| CCCC(=O)Nc1c(I)cc(I)c(CC(CC)C(=O)O)c1I (centres undefined) | inactive |
| O=P(O)(O)OC(CO)CO | inactive |
| CCCCCCCCCCCCCCCC(=O)O[C@@H]1[C@@H](O)[C@@H](O)[C@@H]([C@H](NC(=O)[C@@H]2C[C@@H](CCC)CN2C)[C@H](C)Cl)O[C@@H]1SC | inactive |
| CC(=O)O[C@H]1C[C@@]2(C)[C@@H](C[C@@H](O)[C@H]3[C@@]4(C)CC[C@@H](O)[C@@H](C)[C@@H]4CC[C@@]32C)/C1=C(\CCC=C(C)C)C(=O)O | inactive |
| C[C@H](CSC(=O)c1ccccc1)C(=O)N1C[C@@H](Sc2ccccc2)C[C@H]1C(=O)O | inactive |
| O=S(O)CNc1ccc(S(=O)(=O)c2ccc(NCS(=O)O)cc2)cc1 | inactive |
| CC(=O)O[C@H]1C[C@@H]2CC[C@@H]3[C@H](CC[C@@]4(C)[C@H]3C[C@H](N3CC[N+](C)(C)CC3)[C@@H]4OC(C)=O)[C@@]2(C)C[C@@H]1N1CC[N+](C)(C)CC1 | inactive |
| O=C1O[C@H]2[C@H](O)[C@@H]1OC(O)[C@H]2O (some centres undefined) | inactive |
| CC[C@H]1OC(=O)[C@H](C)[C@@H](O[C@H]2C[C@@](C)(OC)[C@@H](O)[C@H](C)O2)[C@H](C)[C@@H](O[C@@H]2O[C@H](C)C[C@H](N(C)C)[C@H]2O)[C@](C)(O)C[C@@H](C)[C@@H]2N[C@@H](COCCOC)O[C@@H]([C@H]2C)[C@]1(C)O | inactive |
| Cn1c(=O)c2c(ncn2CCOC(=O)C(C)(C)Oc2ccc(Cl)cc2)n(C)c1=O | 29.8 µM (active) |
| O=C(O)c1ccc(OCCn2ccnc2)cc1 | inactive |
| CO[C@@H]1[C@@H](O[C@@H]2O[C@H](C)[C@@H](O[C@H]3C[C@@](C)(O)[C@@H](OC(=O)CC(C)C)[C@H](C)O3)[C@H](N(C)C)[C@H]2O)[C@@H](CC=O)C[C@@H](C)[C@@H](O)/C=C/C=C/C[C@@H](C)OC(=O)C[C@H]1O | inactive |
| COCC1=C(C(=O)OC(C)OC(=O)OC(C)C)N2C(=O)[C@@H](NC(=O)/C(=N\OC)c3csc(N)n3)[C@H]2SC1 (some centres undefined) | inactive |
| O=C1C(=O)c2ncccc2-c2cccnc21 | 5.96 µM (active) |
| CC[C@H](C)CCCCC(=O)N[C@@H](CCN)C(=O)N[C@H](C(=O)N[C@@H](CCN)C(=O)N[C@H]1CCNC(=O)[C@H]([C@@H](C)O)NC(=O)[C@H](CCN)NC(=O)[C@H](CCN)NC(=O)[C@H](CC(C)C)NC(=O)[C@@H](CC(C)C)NC(=O)[C@H](CCN)NC1=O)[C@@H](C)O (X2-[Dab]T[Dab][Dab][Dab][dL]L[Dab][Dab]T; lactam 4-C) | inactive |
| O=C(NCCNCC(O)COc1ccc(O)cc1)N1CCOCC1 (centres undefined) | inactive |
| CCOc1ccc(C[C@H]2NC(=O)CCSSC[C@@H](C(=O)N3CCC[C@H]3C(=O)N[C@@H](CCCN)C(=O)NCC(N)=O)NC(=O)[C@H](CC(N)=O)NC(=O)[C@H]([C@@H](C)O)NC(=O)[C@H]([C@@H](C)CC)NC2=O)cc1 ([Mpa][dY](Et)ITNCP[Orn]G-NH2; disulfide 1-6) | inactive |
| CC(C)CN(C[C@@H](O)[C@H](Cc1ccccc1)NC(=O)O[C@H]1CO[C@H]2OCC[C@H]21)S(=O)(=O)c1ccc(N)cc1 | inactive |
| CCC(=O)NS(=O)(=O)c1ccc(-c2c(-c3ccccc3)noc2C)cc1 | inactive |
| CN(C(=O)CO)c1c(I)c(C(=O)NCC(O)CO)c(I)c(C(=O)NCC(O)CO)c1I (centres undefined) | inactive |
| CC(C(=O)O)c1ccc(N2Cc3ccccc3C2=O)cc1 (centres undefined) | 16.8 µM (active) |
